# Screens (PubChem)
# The list is not random: actives were taken first. Their share in the collection is about 21%.
# Shiga inhibitor = blocks Shiga toxin action in Vero cells. Vero cells, Shiga toxin protein synthesis inhibition reporter. inhibition, % at 38.7 µM. 9.2% of 290,000 active. AID 2315; in the data active = inhibition mostly above about 28%, no sharp cut-off; inactive = mostly below about 43%; also: 0% is about no effect
# Cycloheximide cs = counter-screen for Shiga toxin inhibitors: cycloheximide protein synthesis inhibition. cell reporter, cycloheximide protein synthesis inhibition counterscreen. max response, %. 12% of 300,000 active; in the data active = max response mostly above about 13%, no sharp cut-off; inactive = mostly below about 14%; also: read at 38.3 µM for the half of the compounds with a filed dose; 0% is about no effect
# SARS PLpro yeast = SARS-CoV PLP inhibition in yeast. 0.19% of 330,000 active. Potency, µM (series often up to 32.9 µM), without a hit: at the highest dose activity, positive = growth rescue, most hits filed as activators. S. cerevisiae expressing SARS-CoV PLpro, growth rescue. AID 485353; also: potency is read from the fitted curve at half-maximal effect; 0% is about no effect; nearly all actives have a fitted effect of over 55% in size
# Pf growth 96h = inhibits malaria parasite growth, 96 h. 6.9% of 320,000 active. P. falciparum luciferase reporter growth, 96 h. Potency, µM (highest dose often 28.7 µM), for the others: at the highest dose activity change, negative = inhibition, hits mostly inhibitors; active = well fitted inhibition curve with a large enough effect; inconclusive = small, poorly fitted or top-dose-only effect, or another doubt; inactive = no such curve, though single readings can be large or run the other way; also: potency is read from the fitted curve at half-maximal effect; % is scaled to controls: 0 for no effect and ±100 for the full control effect
#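 Cell-based qHTS: luciferase-tagged P. falciparum in erythrocytes (2% hematocrit, 0.05% parasitemia final) incubated with compounds for 96 hours, 37 C, 5% CO2; luciferase detection reagent then added and luminescence measured.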
# NS1 function inh = blocks influenza NS1 protein function | Potency, µM (series often up to 46.1 µM), for inactives: at the highest dose activity, positive = more growth | 0.4% of 270,000 active; also: potency is read from the fitted curve at half-maximal effect; actives are rising curves; nearly all actives have a fitted effect of over 50% in size
#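 Compounds were scored for reversing the slow growth caused by influenza A NS1 in S. cerevisiae, measured by optical density at 600 nm. Assay medium contained 2% galactose at pH 6.0; NS1-free yeast of the same strain were the positive control.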
# Pf growth 48h = P. falciparum growth inhibition at 48 hours (one generation). AID 504832. P. falciparum luciferase growth in erythrocytes, 48 h. Potency, µM (doses to about 28.7 µM), for the others: at the top dose activity change, negative = inhibition, most hits filed as inhibitors. 5.9% of 310,000 active; active = well fitted inhibition curve with a large enough effect; inconclusive = small, poorly fitted or top-dose-only effect, or another doubt; inactive = no such curve, though single readings can be large or run the other way; also: potency is read from the fitted curve at half-maximal effect; % is scaled to controls: 0 for no effect and ±100 for the full control effect
#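 Here the parasites carry a stable luciferase gene and grow inside erythrocytes in Albumax-based RPMI medium with compound for one erythrocytic cycle. Activity is scored as loss of luminescent signal.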
# * hit, by the source's call; ? = inconclusive; . = no result given. Unless noted, calls follow the shape of the full dose curve.
SMILES,Shiga inhibitor,Cycloheximide cs,SARS PLpro yeast,Pf growth 96h,NS1 function inh,Pf growth 48h
COc1c2c(cc3oc(=O)ccc13)OC(C)(C)C=C2,40*,20*,1%,0.0047µM*,-5%,7%
Cc1ccc(C(=O)C2=C(O)C(=O)N(CCN(C)C)C2c2ccccn2)o1 (stereo not drawn),.,.,.,.,6%,.
CCOc1ncccc1C(=O)OCC(=O)NCCc1ccc(S(N)(=O)=O)cc1,.,.,10%,21%,.,-4%
Cc1ccc(NC(=O)c2cc3ccccc3o2)cc1Cl,111*,47*,-3%,?,-57%,103%
CCn1c(=O)c(CCC(=O)NCC2CCCO2)c(C)c2c(C)nn(-c3ccccc3)c21 (stereo not drawn),-6,-4,-11%,-14%,-17%,-17%
O=C(CSc1nc2cc(Cl)ccc2s1)Nc1cccc(S(=O)(=O)N2CCOCC2)c1,-10,6,20%,?,?,?
C=CC[C@H](CC(=O)N(CCO)Cc1ccccc1)C(=O)NCCOC(=O)[C@@H](CC=C)CC(=O)OC(C)(C)C,.,.,5%,.,.,.
CC(C)Nc1ncnc2c1cnn2-c1ccccc1,24*,23*,-41%,81%,-11%,171%
Brc1ccccc1OCCCCN1CCCCC1,-5,1,-3%,?,-10%,?
Cc1nc(C(C)NC(=O)CCc2nnc(Cc3c[nH]c4ccccc34)o2)cs1 (stereo not drawn),17,11,0%,4.7µM*,1%,-24%
CCn1nnc(NC(=O)c2ccccc2Br)n1,71*,27*,-3%,5%,6%,87%
CCOCCCNC(=O)CCCOc1ccccc1,-3,-1,11%,4.7µM*,-6%,28%
Cc1ccc(C)c(NC(=O)CCN2CCCC(C)C2)c1 (stereo not drawn),-12,-4,5%,-15%,8%,50%
CCS(=O)(=O)NCCc1csc(-c2ccccc2)n1,71*,57*,-1%,0%,1%,67%
CCN(CC)CCCN1C(=O)C(O)=C(C(=O)c2ccco2)C1c1ccc(OC(C)C)cc1 (stereo not drawn),40,22*,-1%,?,5%,40%
COc1cc(SC)ccc1C(=O)NC1CCCc2ccccc21 (stereo not drawn),-2,8,-3%,-26%,1%,-4%
COc1ccc(-c2cnnc(N/N=C/c3ccc(O)cc3)n2)cc1,31,30,0%,13%,.,-4%
COc1cc(/C=N/NC(=O)c2ccncc2)ccc1OCC(=O)Nc1ccc(C)c(C)c1,40,13*,-1%,10%,4%,-10%
CCOc1ccc(/C=N/NC(=S)Nc2c(C)cccc2C)cc1,-5,10,?,2.6µM*,1%,.
CCOc1ccc(S(=O)(=O)N2CCC(C(=O)NCc3ccco3)CC2)cc1,2,-2,-1%,56%,0%,9.3µM*
COC/C=C/c1cc(F)c(S(=O)(=O)N2CCN(S(=O)(=O)c3ccc4c(c3)OCCO4)CC2)cc1F,-10,-5,.,.,.,.
Cc1ccc(/C=N/NC(=O)c2ccc3nc[nH]c3c2)s1,42,21,3%,26%,.,36%
COc1ccc(-c2nsc3c(N4CCCC4)ncnc23)cc1,118*,49*,3%,10%,-13%,104%
Cc1ccc(CNC(=O)COC(=O)c2ccc(S(=O)(=O)NCc3ccco3)cc2)cc1,.,.,1%,-26%,.,-16%
Cc1ccc2c(c1)nc(NCCCO)n2C,-1,7,1%,.,1%,20%
SMILES,Shiga inhibitor,Cycloheximide cs,SARS PLpro yeast,Pf growth 96h,NS1 function inh,Pf growth 48h
CSc1n[nH]c(NCc2ccccc2)n1,29*,9,-1%,.,1%,19%
Cc1ccc(C(=O)N/N=C2\CCSC2)cc1[N+](=O)[O-],21,-1,-13%,7%,21%,-2%
CCCNC(=O)c1csc(Nc2cccc3ccccc23)n1,.,-2,-19%,6.6µM*,-167%,9.3µM*
Cc1cc(C)c(NC(=O)CS(=O)CC(=O)Nc2ccc(-n3cnnn3)c(C)c2)c(C)c1 (stereo not drawn),-2,-2,4%,3%,1%,7%
CCOC(=O)c1c(C)[nH]c(C(=O)Nc2ccc(NC(C)=O)cc2)c1C,-9,-3,-1%,0%,.,0%
O=C1CN(C(=O)CSc2nnc3ccccn23)c2ccccc2N1,6,-4,-5%,?,2%,2%
CCc1ccccc1S(=O)(=O)Cc1ccc(C(=O)N2CCN(c3ccccn3)CC2)o1,3,-2,2%,9.3µM*,-19%,.
CCOc1cccc2sc(Nc3nc4ccc(NC(C)=O)cc4s3)nc12,58*,27*,3%,?,15%,?
